Data from PubChem BioAssay (NCATS).
“And” between values parts separate entries of the source, which are not always exact repeats. Identical values can stand only once. Inconclusive results are not listed. The source made the active and inactive calls. The call rests on the fitted dose curve; in most records, active means well fitted curve in the direction sought with a large enough effect; inconclusive means small, poorly fitted or top-dose-only effect, or another doubt; inactive means no such curve, though single readings can be large; an effect the other way counts as inactive or inconclusive. Peptide text beside a SMILES is read from it. * marks the point of attachment. Cbz = O=C(OCc1ccccc1)*

What was measured:
[1] = Viability qHTS for spleen associated tyrosine kinase inhibitor (SYKi) naive MV4-11 cells (AID 1963823); further: nearly all actives have a fitted effect of over 40% in size
Outline: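 CellTiter-Glo luminescence, 10 min room-temperature incubation, gave viability. Cells: naive MV4-11 (500/well), treated 72 hr at 37 C, 5% CO2.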

[2] = Quantitative highthroughput screen to assess conditional lethalithy of NOMO1 cells grown in RPMI1640 with untreated serum (RPMI+s) (AID 1963876); further: nearly all actives have a fitted effect of over 35% in size;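 on Viability: 100% = DMSO wells and 0% = empty wells without cells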
Outline: (§1)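 Each medium arm—HPLM with 10% dialyzed FBS, or RPMI1640 with 5 mM glucose and 10% untreated or dialyzed FBS—was screened against an 11-point, 3-fold compound titration for 48 h at 37 °C, with CellTiter-Glo luminescence as endpoint.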

[3] = Quantitative highthroughput screen to assess conditional lethalithy of NOMO1 cells grown in RPMI1640 with dialyzed fetal bovine serum (RPMI+ds) (AID 1963877); further: nearly all actives have a fitted effect of over 30% in size;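 on Viability: series mostly up to about 46 µM; 100% = DMSO control wells and 0% = empty wells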
Outline: as §1

[4] = Quantitative highthroughput screen to assess conditional lethalithy of NOMO1 cells grown in Human Plasma-Like Medium with dialyzed fetal bovine serum (HPLM+ds) (AID 1963878); further: nearly all actives have a fitted effect of over 35% in size;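 on Viability: 100% = DMSO wells and 0% = empty wells on each plate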
Outline: as §1

[5] = Quantitative highthroughput screen to assess conditional lethalithy of P12 Ichikawa cells grown in Human Plasma-Like Medium with dialyzed fetal bovine serum (HPLM+ds) (AID 1963879); conditions: Potency: viability; further: nearly all actives have a fitted effect of over 35% in size; on Viability: series mostly up to about 46 µM
Outline: as §1

[6] = Quantitative highthroughput screen to assess conditional lethalithy of P12 Ichikawa cells grown in RPMI1640 with dialyzed fetal bovine serum (RPMI+ds) (AID 1963880); conditions: Potency: P12-Ichikawa viability; further: nearly all actives have a fitted effect of over 35% in size;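 on Viability: 100% = DMSO wells and 0% = empty wells on each plate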
Outline: as §1

[7] = Quantitative highthroughput screen to assess conditional lethalithy of P12 Ichikawa cells grown in RPMI1640 with untreated serum (RPMI+s) (AID 1963881); conditions: Potency: viability; further: nearly all actives have a fitted effect of over 35% in size;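 on Viability: series mostly up to about 46 µM; 100% = DMSO wells and 0% = empty wells without cells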
Outline: as §1

[8] = Quantitative highthroughput screen to assess conditional lethalithy of SEM cells grown in Human Plasma-Like Medium with dialyzed fetal bovine serum (HPLM+ds) (AID 1963882); further: nearly all actives have a fitted effect of over 35% in size; on Viability: series mostly up to about 46 µM
Outline: as §1

[9] = Quantitative highthroughput screen to assess conditional lethalithy of SEM cells grown in RPMI1640 with unreated serum (RPMI+s) (AID 1963883); further: nearly all actives have a fitted effect of over 35% in size;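 on Viability: 100% = DMSO wells and 0% = empty wells without cells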
Outline: as §1

[10] = Quantitative highthroughput screen to assess conditional lethalithy of SEM cells grown in RPMI1640 with dialyzed fetal bovine serum (RPMI+ds) (AID 1963884); further: nearly all actives have a fitted effect of over 35% in size;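 on Viability: series mostly up to about 46 µM; 100% = DMSO control wells and 0% = empty wells without cells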
Outline: as §1

[11] = Cellular viability qHTS for adrenocortical cancer (ACC) cell line SW-13 (AID 1963989); conditions: SW-13 ACC cells viability, CellTiter-Glo, 48 h; activity (max response): active compounds read low; further: nearly all actives have a fitted effect of over 65% in size;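 on activity (max response): cells grown in serum-free medium with ITS supplement; on the % scale 0 is the no-effect control and ±100 the full control effect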
Outline: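 Compound titrations (up to 46 uM final, in DMSO) were applied to SW-13 cells for 48 h at 37C/5% CO2. Reading used CellTiter-Glo after 20 min at room temperature; fitted curves yielded IC50 and efficacy.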

[12] = Cellular viability qHTS for adrenocortical cancer (ACC) cell line NCI-H295R (AID 1963990); further: nearly all actives have a fitted effect of over 60% in size
Outline: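 Readout: CellTiter-Glo luminescence, 20 min RT. Exposure: 48 h, 37C/5% CO2. Cells: NCI-H295R, ITS-DMEM serum-free. Range: up to 46 uM. Analysis: 4PL fit, IC50 plus efficacy.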
Potency means the concentration at half of the fitted maximal effect.

O=C(c1ccc(Nc2nccc(-c3cc4ccccc4s3)n2)cc1)N1CCC(N2CCCC2)CC1
active: Potency [1] 920 nM and 468 nM | Potency [2] 26.4 µM | Potency [3] 26.4 µM | Potency [4] 13.2 µM | Potency [5] 18.7 µM | Potency [6] 16.6 µM | Potency [7] 23.5 µM | Potency [8] 7.43 µM | Potency [9] 9.35 µM | Potency [10] 9.35 µM | Potency [11] 6.31 µM | Potency [12] 5.62 µM

O=C1CCCC(=O)C1C(=O)c1ccc(C(F)(F)F)cc1[N+](=O)[O-]
inactive: Potency [1] | Potency [2] | Potency [3] | Potency [4] | Potency [5] | Potency [6] | Potency [7] | Potency [8] | Potency [10] | activity (max response) [11] 6.97% | Potency [12]

O=S(=O)(O)CCS
active: Potency [2] 0.743 µM | Potency [3] 0.833 µM | Potency [5] 3.72 µM | Potency [6] 8.33 µM | Potency [7] 3.72 µM
inactive: Potency [1] | Potency [8] | Potency [9] | Potency [10] | activity (max response) [11] 21.9% and 0.753% | Potency [12]

Cc1cccc(CN2CCN(C(c3ccccc3)c3ccc(Cl)cc3)CC2)c1 (configuration not stated)
inactive: Potency [2] | Potency [5] | Potency [6] | Potency [7] | Potency [9] | Potency [10]
active: Potency [1] 20.9 µM | Potency [11] 3.26 µM and 28.2 µM

CNC(=O)c1cc(Oc2ccc(NC(=O)Nc3ccc(Cl)c(C(F)(F)F)c3)c(F)c2)ccn1
active: Potency [1] 0.296 µM | Potency [4] 3.32 µM | Potency [9] 0.372 µM | Potency [10] 0.332 µM | Potency [12] 7.08 µM
inactive: Potency [3] | Potency [6]

Nc1ncnc2nc(-c3ccc(N4CCOCC4)nc3)cc(-c3cccc(Br)c3)c12
active: Potency [1] 4.68 µM
inactive: Potency [2] | Potency [4] | Potency [5] | Potency [6] | Potency [7] | Potency [8] | Potency [9] | Potency [10] | activity (max response) [11] -17.8% | Potency [12]

O=C(c1ccc(OCCN2CCCCC2)cc1)c1c(-c2ccc(O)cc2)sc2cc(O)ccc12
active: Potency [1] 14.8 µM and 16.4 µM | Potency [11] 20.6 µM and 25.1 µM | Potency [12] 9.2 µM and 31.6 µM
inactive: Potency [2] | Potency [9]

CN1C[C@H]2c3ccccc3Oc3ccc(Cl)cc3[C@@H]2C1
inactive: Potency [2] | Potency [3] | Potency [5] | Potency [6] | Potency [7] | activity (max response) [11] -18.3%
active: Potency [1] 26.6 µM | Potency [9] 26.4 µM | Potency [10] 23.5 µM

COc1cccc(OC)c1-c1cc(C(=O)NC2(C(=O)O)C3CC4CC(C3)CC2C4)nn1-c1ccnc2cc(Cl)ccc12 (configuration not stated)
inactive: Potency [2] | Potency [4] | Potency [5] | Potency [7] | Potency [8] | Potency [9] | Potency [10] | activity (max response) [11] -4.12%
active: Potency [1] 9.34 µM

NC(=O)c1ccc2nc(-c3ccc(Oc4ccc(Cl)cc4)cc3)[nH]c2c1
inactive: Potency [2] | Potency [3] | Potency [5]
active: Potency [1] 5.17 µM | Potency [11] 28.2 µM | Potency [12] 25.1 µM

O=C(NCC1CN(c2ccc(N3CCOCC3=O)cc2)C(=O)O1)c1ccc(Cl)s1 (configuration not stated)
inactive: Potency [1] | Potency [8] | Potency [9] | Potency [10] | activity (max response) [11] -21.7% and -9.76%
active: Potency [2] 0.418 µM | Potency [5] 2.96 µM | Potency [7] 2.96 µM

Cc1ccc(NC(=O)C2(c3ccc4c(c3)OC(F)(F)O4)CC2)nc1-c1cccc(C(=O)O)c1
active: Potency [2] 0.166 µM | Potency [3] 0.209 µM | Potency [5] 0.187 µM | Potency [6] 0.187 µM | Potency [7] 0.148 µM | Potency [8] 0.0935 µM | Potency [9] 0.0743 µM | Potency [10] 0.0833 µM
inactive: Potency [1] | Potency [12]

Cc1cc2nc3c(=O)[nH]c(=O)nc-3n(CC(O)C(O)C(O)CO)c2cc1C (configuration not stated)
inactive: Potency [1] | Potency [2] | Potency [3] | Potency [5] | Potency [6] | Potency [7] | Potency [9] | Potency [10] | activity (max response) [11] 9.67% | Potency [12]

CS(=O)(=O)c1ccc(C2=C(c3ccccc3)C(=O)OC2)cc1
inactive: Potency [1] | Potency [2] | Potency [3] | Potency [5] | Potency [6] | Potency [7] | activity (max response) [11] -9.09% | Potency [12]
active: Potency [9] 16.6 µM | Potency [10] 10.5 µM

CC(C)C[C@@H](C=O)NC(=O)[C@H](CC(C)C)NC(=O)[C@H](CC(C)C)NC(=O)OCc1ccccc1 (Cbz-Leu-Leu-Leu-aldehyde)
active: Potency [1] 0.833 µM | Potency [3] 2.09 µM | Potency [4] 1.48 µM | Potency [5] 2.96 µM | Potency [6] 2.64 µM | Potency [7] 1.18 µM | Potency [8] 0.662 µM | Potency [9] 0.332 µM | Potency [10] 0.743 µM | Potency [11] 0.794 µM
